Measured values as given in PubChem BioAssay (NCATS).
Several values for one entry are separate records, joined by “and”; a condition that tells them apart may be missing. Equal entries are not always repeated. Inconclusive results are not listed. Activity calls are given as the source filed them. Unless noted, calls come from the whole dose curve; as a rule, active = well fitted curve in either direction with a large enough effect (not every such curve was filed as active); inconclusive = small, poorly fitted or top-dose-only effect, or another doubt; inactive = flat fitted curve, though single readings scatter.

Columns and labels:
[1] = AP1 Signaling Pathway (AID 357);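 note: ME-180 reporter cells stimulated with EGF at its EC50 level; % is set by controls: 0 for no effect and ±100 for the full control effect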
How it was run: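 Read-out was the 460nm/530nm emission ratio (excitation 405nm) after CCF4 loading for 2.5 hours at room temperature. Cells carried an AP-1-driven beta-lactamase reporter, were stimulated with EC50 EGF plus compound for 5 hours, and AC50 values came from titrations.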

[2] = biological target: Cytochrome P450 1A2 (Homo sapiens) (UniProt P05177); assay: p450-cyp1a2 (AID 410; calls by dose curve; note: potency is the fitted concentration of half-maximal effect;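 for activity change, negative = inhibition: -100% = full effect of reference inhibitor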)
Chain of Cytochrome P450 1A2 (Homo sapiens) (P05177 whole entry, looked up): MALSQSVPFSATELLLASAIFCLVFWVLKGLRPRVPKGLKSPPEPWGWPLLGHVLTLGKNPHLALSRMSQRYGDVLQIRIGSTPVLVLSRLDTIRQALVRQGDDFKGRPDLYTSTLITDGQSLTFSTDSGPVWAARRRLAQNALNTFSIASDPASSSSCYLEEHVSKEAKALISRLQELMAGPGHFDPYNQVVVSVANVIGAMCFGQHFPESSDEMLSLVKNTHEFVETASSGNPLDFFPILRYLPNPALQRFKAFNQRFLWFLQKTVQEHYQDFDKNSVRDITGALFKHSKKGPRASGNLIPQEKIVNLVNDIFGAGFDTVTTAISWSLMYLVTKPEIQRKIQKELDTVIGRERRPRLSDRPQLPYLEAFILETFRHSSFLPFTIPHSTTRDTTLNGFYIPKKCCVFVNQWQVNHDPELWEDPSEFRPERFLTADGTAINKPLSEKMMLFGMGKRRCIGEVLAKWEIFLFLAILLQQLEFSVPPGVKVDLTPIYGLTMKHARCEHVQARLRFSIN
How it was run: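 Inhibition was calculated relative to 57 uM furafylline (full inhibition). The reaction used human CYP1A2 at 20nM with Luciferin-ME at its Km, 100uM, driven by an NADPH-regenerating system for 60 min at room temperature.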

[3] = NFAT Signaling Pathway (AID 444); conditions: Jurkat NFAT-bla M1, carbachol, beta-lactamase ratio, 5 h;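 note: carbachol stimulus at about its EC50 of 1 µM final; % is set by controls: 0 for no effect and ±100 for the full control effect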
How it was run: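 Jurkat cells with NFAT-driven β-lactamase reporter and co-expressed M1 receptor, stimulated with carbachol (final 1 uM, ~EC50), compound titration, 5 h at 37 °C. CCF4 loaded 1 h at RT; 460/530 nm ratio gave %activity and AC50.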

[4] = Stat Signaling Pathway (AID 446);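 note: ME-180 cervical cancer cells given 40 pM IL-6 alongside compound; SIE-controlled beta-lactamase reporter measured as 460/530 nm FRET emission ratio; % is set by controls: 0 for no effect and ±100 for the full control effect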
How it was run: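 Reporter line: ME-180 cervical carcinoma, SIE-beta-lactamase. Treatment: compound with 40 pM IL-6, 5 hrs, 37 C, in low-serum OPTI-MEM with 10 mM HEPES pH 7.3. Detection: 460/530 nm fluorescence.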

[5] = biological target: Glucocorticoid receptor (Homo sapiens) (UniProt P04150); assay: GR-EFC Redistribution (AID 451; calls by dose curve; note: potency is the fitted concentration of half-maximal effect); conditions: CHO-K1 GR-EFC translocation, beta-gal luminescence, 2 h
Chain of Glucocorticoid receptor (Homo sapiens) (P04150 whole entry, looked up, the tested form may be a part): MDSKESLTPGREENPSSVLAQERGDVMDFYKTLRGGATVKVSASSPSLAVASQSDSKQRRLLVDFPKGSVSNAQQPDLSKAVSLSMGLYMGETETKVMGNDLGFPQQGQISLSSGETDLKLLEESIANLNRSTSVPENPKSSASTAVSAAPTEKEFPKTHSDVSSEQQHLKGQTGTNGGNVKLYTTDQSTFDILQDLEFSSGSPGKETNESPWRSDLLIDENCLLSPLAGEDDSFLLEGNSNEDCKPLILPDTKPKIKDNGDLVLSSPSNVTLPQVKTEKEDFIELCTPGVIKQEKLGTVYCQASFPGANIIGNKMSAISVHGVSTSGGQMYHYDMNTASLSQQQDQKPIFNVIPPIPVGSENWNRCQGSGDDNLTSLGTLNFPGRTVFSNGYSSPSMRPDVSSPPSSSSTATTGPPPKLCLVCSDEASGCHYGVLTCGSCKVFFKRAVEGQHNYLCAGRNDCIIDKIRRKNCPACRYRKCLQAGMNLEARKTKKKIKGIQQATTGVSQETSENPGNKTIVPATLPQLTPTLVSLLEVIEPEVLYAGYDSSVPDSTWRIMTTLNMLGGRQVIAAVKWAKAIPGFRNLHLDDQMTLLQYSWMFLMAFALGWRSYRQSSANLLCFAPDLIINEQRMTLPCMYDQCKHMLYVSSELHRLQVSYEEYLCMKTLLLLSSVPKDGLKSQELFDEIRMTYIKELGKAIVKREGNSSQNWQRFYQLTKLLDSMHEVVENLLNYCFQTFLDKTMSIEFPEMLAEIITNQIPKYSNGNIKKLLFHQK
How it was run: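 CHO-K1 cells expressing nuclear EA and GR-ED fragments of b-gal; compounds titrated up to 46 uM final, 2 h at 37 C. GR nuclear translocation read as complemented b-gal luminescence after 1 h RT detection.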

[6] = biological target: Mitogen-activated protein kinase 10 (Mus musculus) (UniProt Q61831); assay: JNK3 AlphaScreen Assay (AID 530);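 note: kinase came from lysate of stimulated human HepG2 cells; signal reports phosphorylation of biotinylated GST-cJun 1-79 at Ser73 with 10 µM ATP; % is set by controls: 0 for no effect and ±100 for the full control effect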
How it was run: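 qHTS format: compounds tested as titrations against IL-1beta/TNF-alpha-activated HepG2 lysate JNK3 with biotin-GST-cJun substrate and 10 uM ATP at room temperature. Loss of anti-phospho-cJun AlphaScreen signal indicates inhibition.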

[7] = biological target: 3',5'-cyclic-AMP phosphodiesterase 4B (Homo sapiens) (UniProt Q07343); assay: qHTS Assay for Inhibitors of PDE-IV (AID 607; active = well fitted activation curve with a large enough effect in the main read-out, with a control signal flat, not every such curve was filed as active; note: % of control where 0% means no effect)
Chain of 3',5'-cyclic-AMP phosphodiesterase 4B (Homo sapiens) (Q07343 whole entry, looked up): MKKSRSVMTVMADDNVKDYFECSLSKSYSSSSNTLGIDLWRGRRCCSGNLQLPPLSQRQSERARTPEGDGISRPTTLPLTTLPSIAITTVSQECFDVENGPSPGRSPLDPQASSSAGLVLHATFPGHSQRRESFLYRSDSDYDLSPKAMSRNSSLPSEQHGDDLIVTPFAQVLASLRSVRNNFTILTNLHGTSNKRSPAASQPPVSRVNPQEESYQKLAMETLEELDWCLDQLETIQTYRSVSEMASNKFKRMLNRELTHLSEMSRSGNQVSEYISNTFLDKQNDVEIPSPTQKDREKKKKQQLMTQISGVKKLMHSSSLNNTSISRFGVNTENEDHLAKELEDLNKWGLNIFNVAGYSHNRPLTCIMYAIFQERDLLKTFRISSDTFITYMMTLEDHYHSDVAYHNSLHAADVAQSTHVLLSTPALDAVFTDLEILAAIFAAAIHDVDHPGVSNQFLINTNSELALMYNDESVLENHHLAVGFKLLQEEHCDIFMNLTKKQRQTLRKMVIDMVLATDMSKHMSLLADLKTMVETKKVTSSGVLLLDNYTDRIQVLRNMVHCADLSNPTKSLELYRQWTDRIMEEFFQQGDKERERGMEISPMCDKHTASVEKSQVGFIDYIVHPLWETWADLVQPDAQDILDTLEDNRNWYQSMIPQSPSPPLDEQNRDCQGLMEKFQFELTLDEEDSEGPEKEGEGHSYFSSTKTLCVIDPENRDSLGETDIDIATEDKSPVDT
How it was run: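 Cell-based read-out of cAMP via a modified cyclic nucleotide-gated channel and membrane potential dye (535/590 nm) in HEK293 cells expressing PDE4 endogenously. Compounds tested up to 22.9 uM final; 100 uM RO 20-1724 reference.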

[8] = qHTS Assay for Lipid Storage Modulators (AID 1519; calls by dose curve); conditions: Drosophila S3 cells, BODIPY lipid droplet/cell ratio, laser cytometry, cells loaded with oleic acid; for activity change, negative = inhibition: at 25.7 µM (top of the series)
How it was run: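 Cells seeded at 5,000 per well were treated with compounds over a concentration series and loaded with oleic acid (400 uM, as added). Lipid droplet fluorescence (488 nm excitation, 500-530 nm channel) was read by laser-scanning cytometry and normalized to 20 uM Triacsin C.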

[9] = biological target: Ubiquitin carboxyl-terminal hydrolase 1 (Homo sapiens) (UniProt O94782); assay: Inhibitors of USP1/UAF1: Pilot qHTS (AID 504865; active = well fitted curve in the direction sought with a large enough effect; an effect the other way counts as inactive or inconclusive;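 note: rhodamine fluorescence freed from ubiquitin-rhodamine substrate followed over time; top concentration of the series differs between compounds; % is set by controls: 0 for no effect and ±100 for the full control effect; nearly all actives have a fitted effect of over 35% in size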)
Chain of Ubiquitin carboxyl-terminal hydrolase 1 (Homo sapiens) (O94782 whole entry, looked up): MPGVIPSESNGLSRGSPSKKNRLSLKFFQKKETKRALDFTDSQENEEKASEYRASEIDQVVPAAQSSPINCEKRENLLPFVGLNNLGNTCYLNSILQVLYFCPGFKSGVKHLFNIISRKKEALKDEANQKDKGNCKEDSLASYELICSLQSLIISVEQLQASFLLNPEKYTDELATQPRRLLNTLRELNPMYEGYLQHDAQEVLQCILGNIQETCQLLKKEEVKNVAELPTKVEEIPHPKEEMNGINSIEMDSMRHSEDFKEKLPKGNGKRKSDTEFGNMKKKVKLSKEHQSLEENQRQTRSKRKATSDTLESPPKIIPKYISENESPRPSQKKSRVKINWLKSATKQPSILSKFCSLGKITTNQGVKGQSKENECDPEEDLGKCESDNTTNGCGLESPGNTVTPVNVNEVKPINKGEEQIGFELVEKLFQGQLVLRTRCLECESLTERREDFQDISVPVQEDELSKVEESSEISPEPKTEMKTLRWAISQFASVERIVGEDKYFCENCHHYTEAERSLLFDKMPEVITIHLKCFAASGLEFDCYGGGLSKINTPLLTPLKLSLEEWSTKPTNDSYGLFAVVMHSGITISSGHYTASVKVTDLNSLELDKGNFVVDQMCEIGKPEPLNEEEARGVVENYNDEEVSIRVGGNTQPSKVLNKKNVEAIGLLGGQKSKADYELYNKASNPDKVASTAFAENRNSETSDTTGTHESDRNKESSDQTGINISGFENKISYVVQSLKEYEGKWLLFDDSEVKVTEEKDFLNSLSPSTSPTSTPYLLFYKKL
How it was run: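 1nM USP1/UAF1 + cpd, 15 min RT; start w/ Ub-Rho 150nM final; kinetic FL 480/540 nm, 6 reads q60 s. Buffer 50mM HEPES pH 7.8, 0.5mM EDTA, 1mM TCEP, 0.01% Tween-20, 0.1 mg/ml BSA.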

[10] = biological target: Glucocorticoid receptor (Homo sapiens) (UniProt P04150); assay: GR-GFP Redistribution (AID 450;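 active = compounds whose dose series gives a full or clear partial fitted curve of increased nuclear translocation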; note: potency is the fitted concentration of half-maximal effect); conditions: U2OS GR-GFP nuclear translocation, laser cytometry, 2 h
[11] = biological target: ATP-dependent 6-phosphofructokinase (Trypanosoma brucei brucei) (UniProt O15648); assay: qHTS Assay to Find Inhibitors of T. brucei phosphofructokinase: hit validation (AID 492961; active = well fitted curve in the direction sought with a large enough effect; an effect the other way counts as inactive or inconclusive; note: % is set by controls: 0 for no effect and ±100 for the full control effect)
Chain of ATP-dependent 6-phosphofructokinase (Trypanosoma brucei brucei) (O15648 whole entry, looked up): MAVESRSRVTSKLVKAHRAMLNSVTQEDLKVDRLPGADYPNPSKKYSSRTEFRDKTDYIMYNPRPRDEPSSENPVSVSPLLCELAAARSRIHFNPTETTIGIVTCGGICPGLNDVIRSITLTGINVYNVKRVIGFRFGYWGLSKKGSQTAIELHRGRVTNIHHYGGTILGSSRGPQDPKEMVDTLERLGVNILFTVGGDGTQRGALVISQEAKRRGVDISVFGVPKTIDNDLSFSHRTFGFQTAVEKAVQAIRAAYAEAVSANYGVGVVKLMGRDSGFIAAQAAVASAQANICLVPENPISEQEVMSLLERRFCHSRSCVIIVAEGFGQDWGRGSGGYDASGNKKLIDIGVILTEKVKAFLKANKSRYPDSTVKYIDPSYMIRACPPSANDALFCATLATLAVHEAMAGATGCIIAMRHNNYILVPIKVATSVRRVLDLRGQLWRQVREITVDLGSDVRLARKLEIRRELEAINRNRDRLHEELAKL
How it was run: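 Luminescence from ADP-Glo reports ADP generated as T. brucei PFK (1.25 nM) phosphorylates 0.5 mM fructose-6-phosphate using 0.1 mM ATP. Reactions ran 45 min at room temperature, pH 8.0.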

[12] = biological target: Luciferin 4-monooxygenase (Photinus pyralis) (UniProt P08659); assay: Biochemical firefly luciferase enzyme assay for NPC (AID 624030; active = well fitted curve in the direction sought with a large enough effect; an effect the other way counts as inactive or inconclusive;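 note: purified P. pyralis luciferase at 10 nM with luciferin and ATP substrate; 0% = DMSO and -100% = full luciferase inhibition by PTC124 control; nearly all actives have a fitted effect of over 70% in size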)
Chain of Luciferin 4-monooxygenase (Photinus pyralis) (P08659 whole entry, looked up): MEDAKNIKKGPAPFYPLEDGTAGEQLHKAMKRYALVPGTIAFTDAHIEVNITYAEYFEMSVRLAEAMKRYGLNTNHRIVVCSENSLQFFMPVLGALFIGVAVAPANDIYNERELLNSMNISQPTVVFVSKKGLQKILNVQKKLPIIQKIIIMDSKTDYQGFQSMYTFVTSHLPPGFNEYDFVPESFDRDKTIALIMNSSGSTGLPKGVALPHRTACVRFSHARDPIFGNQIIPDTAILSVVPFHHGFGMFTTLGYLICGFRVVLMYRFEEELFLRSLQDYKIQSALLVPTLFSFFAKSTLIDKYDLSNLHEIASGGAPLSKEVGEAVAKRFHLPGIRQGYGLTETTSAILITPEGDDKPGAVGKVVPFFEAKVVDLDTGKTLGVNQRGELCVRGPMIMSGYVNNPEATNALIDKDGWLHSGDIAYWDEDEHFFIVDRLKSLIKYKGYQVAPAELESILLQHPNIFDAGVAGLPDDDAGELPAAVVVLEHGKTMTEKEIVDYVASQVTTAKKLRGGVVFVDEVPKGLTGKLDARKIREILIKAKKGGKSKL
How it was run: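 Purified P. pyralis luciferase at 10 nM in 50 mM Tris Acetate (final), luminescence read within 5 minutes of enzyme addition to compounds. Activity normalised to PTC124 versus DMSO; concentration-response curves classed by r2, magnitude and activity.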

[13] = qHTS profiling for inhibitors of Plasmodium falciparum proliferation (AID 504749; active = well fitted curve in the direction sought with a large enough effect; an effect the other way counts as inactive or inconclusive;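 note: 0% = DMSO vehicle and full inhibition = artemisinin control; nearly all actives have a fitted effect of over 60% in size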); conditions: P. falciparum in erythrocytes, SYBR Green DNA, 72 h
How it was run: (§1)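 Readout was DNA-dye fluorescence from lysed cultures, ex 485/em 535 nm. Parasitized red cells had grown 72 h with compound; data scaled between 0.29 uM artemisinin and DMSO wells and corrected using vehicle-only plates.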

C2A = assay: as above; conditions: P. falciparum in erythrocytes, SYBR Green DNA, 72 h; series mostly up to 28.7 µM
How it was run: as §1

CP217 = assay: as above; conditions: P. falciparum in erythrocytes, SYBR Green DNA, 72 h; series mostly up to 28.7 µM
How it was run: as §1

CP252 = assay: as above; conditions: P. falciparum in erythrocytes, SYBR Green DNA, 72 h; series mostly up to 12.8 µM
How it was run: as §1

CP256 = assay: as above; conditions: P. falciparum in erythrocytes, SYBR Green DNA, 72 h; series mostly up to 28.7 µM
How it was run: as §1

CP262 = assay: as above; conditions: P. falciparum in erythrocytes, SYBR Green DNA, 72 h; series mostly up to 28.7 µM
How it was run: as §1

[14] = biological target: Cytochrome P450 3A4 (Homo sapiens) (UniProt P08684); assay: qHTS Assay for Activators of Cytochrome P450 3A4 (AID 885; active = well fitted curve in the direction sought with a large enough effect; an effect the other way counts as inactive or inconclusive; note: nearly all actives have a fitted effect of over 65% in size)
Chain of Cytochrome P450 3A4 (Homo sapiens) (P08684 whole entry, looked up): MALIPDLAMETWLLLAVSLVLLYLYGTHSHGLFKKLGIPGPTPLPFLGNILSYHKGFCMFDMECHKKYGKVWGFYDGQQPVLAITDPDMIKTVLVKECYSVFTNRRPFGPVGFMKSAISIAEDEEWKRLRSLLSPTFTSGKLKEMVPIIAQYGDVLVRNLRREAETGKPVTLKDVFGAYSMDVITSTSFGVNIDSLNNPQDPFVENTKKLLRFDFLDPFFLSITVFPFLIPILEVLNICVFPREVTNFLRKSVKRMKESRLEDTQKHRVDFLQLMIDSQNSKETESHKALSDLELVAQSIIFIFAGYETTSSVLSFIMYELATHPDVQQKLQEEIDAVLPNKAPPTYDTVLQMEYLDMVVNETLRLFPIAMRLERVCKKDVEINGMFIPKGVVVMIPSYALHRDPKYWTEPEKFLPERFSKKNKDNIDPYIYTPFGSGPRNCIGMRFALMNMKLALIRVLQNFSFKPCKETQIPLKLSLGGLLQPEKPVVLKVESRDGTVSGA
How it was run: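 Signal was normalized against complete inhibition by 57 uM ketoconazole. The reaction used 20nM CYP3A4 with 25uM Luciferin-PPXE, 10-min compound preincubation and a 60-min NADPH-supported step at RT.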

[15] = measured here: cell count channel max response
[16] = measured here: lipid channel max response
[17] = at 12.8 µM (top of the series), parasite line A
[18] = at 12.8 µM (top of the series), parasite line B

CC(C)[C@@]1(NC(=O)[C@@H]2C[C@H]3c4cccc5[nH]cc(c45)C[C@@H]3N(C)C2)O[C@]2(O)[C@H]3CCCN3C(=O)[C@H](Cc3ccccc3)N2C1=O
inactive: outcome [1] | Potency [2] | activity change, negative = inhibition ([3]; at 17.2 µM (top of the series)) 1.85% | outcome [4] | Potency [5] > 20.6 µM | outcome [6] | Potency [7] | activity change, negative = inhibition [8] -1.27% | Potency [9]
5.89%: max response [8, 16]
6.35%: max response [8, 15]

CC[C@@H]1[C@@H]2C[C@H]3[C@H]4N(C)c5ccccc5[C@@]45C[C@@H]([C@@H]2[C@@H]5O)N3[C@H]1O
inactive: outcome [1] | Potency [2] | activity change, negative = inhibition ([3]; at 17.2 µM (top of the series)) -7.21% | outcome [4] | Potency [10] > 20.6 µM | Potency [5] > 20.6 µM | outcome [6] | Potency [7] | activity change, negative = inhibition [8] -1.86% | Potency [11] | Potency [9] | Potency [12] | activity, negative = inhibition [13, 17] -1.56% | activity, negative = inhibition [13, 18] 7.76% | Potency (C2A) | Potency (CP217) | Potency (CP252) | Potency (CP256) | Potency (CP262)
1.93%: max response [8, 16]
1.73%: max response [8, 15]

CC(C)[C@@]1(NC(=O)[C@@H]2C[C@H]3c4cccc5[nH]cc(c45)C[C@@H]3N(C)C2)O[C@]2(O)[C@H]3CCCN3C(=O)CN2C1=O
10.3%: max response [8, 16]
8.08%: max response [8, 15]
inactive: outcome [1] | Potency [2] | activity change, negative = inhibition ([3]; at 17.2 µM (top of the series)) -1.94% | outcome [4] | Potency [5] > 20.6 µM | outcome [6] | Potency [7] | activity change, negative = inhibition [8] 1.9% | Potency [9]

CNC[C@H](O)c1ccc(O)cc1
inactive: outcome [1] | Potency [2] | activity change, negative = inhibition ([3]; at 17.2 µM (top of the series)) -22.7% | activity change, negative = inhibition ([3]; at 38 µM (top of the series)) 10.5% | outcome [4] | Potency [10] > 46 µM and > 20.6 µM | Potency [5] > 46 µM and > 20.6 µM | outcome [6] | Potency [7] | activity change, negative = inhibition [8] -0.0081% | Potency [11] | Potency [12] | activity, negative = inhibition [13, 17] 3.3% | activity, negative = inhibition [13, 18] 13.2% | Potency (C2A) | Potency (CP217) | Potency (CP252) | Potency (CP256) | Potency (CP262)
-14.8%: max response [8, 15]
-11.6%: max response [8, 16]

C[C@H](NC(C)(C)C)C(=O)c1cccc(Cl)c1
inactive: outcome [1] | Potency [2] | activity change, negative = inhibition ([3]; at 17.2 µM (top of the series)) -9.97% | activity change, negative = inhibition ([3]; at 38 µM (top of the series)) -9.57% | outcome [4] | Potency [10] > 46 µM and > 20.6 µM | Potency [5] > 46 µM and > 20.6 µM | outcome [6] | Potency [7] | activity change, negative = inhibition [8] -1.98% | Potency [11] | Potency [9] | Potency [12] | activity, negative = inhibition ([13]; at 28.7 µM (top of the series), parasite line A) 3.13% | activity, negative = inhibition ([13]; at 28.7 µM (top of the series), parasite line B) 0.713% | Potency (C2A) | Potency (CP217) | Potency (CP252) | Potency (CP256) | Potency (CP262)
-2.37%: max response [8, 16]
-0.478%: max response [8, 15]

C[C@@]12CC[C@H]3[C@@H](CC[C@@H]4C[C@H]5S[C@H]5C[C@]43C)[C@H]1CC[C@H]2O
inactive: outcome [1] | activity change, negative = inhibition ([3]; at 17.2 µM (top of the series)) -8.3% | outcome [4] | Potency [10] > 20.6 µM | Potency [5] > 20.6 µM | outcome [6] | Potency [7] | Potency [14] | activity change, negative = inhibition [8] -4.67% | Potency [11] | Potency [9] | Potency [12] | activity, negative = inhibition [13, 17] 2.41% | activity, negative = inhibition [13, 18] 1.96% | Potency (C2A) | Potency (CP217) | Potency (CP252) | Potency (CP256) | Potency (CP262)
active: Potency [2] 0.0251 µM
-23.9%: max response [8, 16]
-19.3%: max response [8, 15]

CS(=N)(=O)CC[C@@H](N)C(=O)O (some centres not stated)
16.1%: max response [8, 15]
inactive: outcome [1] | Potency [2] | activity change, negative = inhibition ([3]; at 17.2 µM (top of the series)) -1.86% | activity change, negative = inhibition ([3]; at 38 µM (top of the series)) 4.5% | outcome [4] | Potency [10] > 46 µM and > 20.6 µM | Potency [5] > 46 µM and > 20.6 µM | Potency [7] | activity change, negative = inhibition [8] 0.596%
16%: max response [8, 16]

CCN1C[C@]2(C)CC[C@H](O)[C@@]34[C@@H]5CC6[C@@H](OC)C[C@@](O)([C@@H]5[C@@H]6O)[C@H](C[C@@H]23)[C@H]14
inactive: outcome [1] | Potency [2] | activity change, negative = inhibition ([3]; at 17.2 µM (top of the series)) -2.56% | outcome [4] | Potency [10] > 20.6 µM | Potency [5] > 20.6 µM | outcome [6] | Potency [7] | activity change, negative = inhibition [8] -2.73% | Potency [9]
-11.4%: max response [8, 16]
-6.13%: max response [8, 15]

NC[C@H](O)c1ccc(O)cc1
inactive: outcome [1] | Potency [2] | activity change, negative = inhibition ([3]; at 17.2 µM (top of the series)) 6.46% | activity change, negative = inhibition ([3]; at 38 µM (top of the series)) 10.8% | outcome [6] | Potency [7] | activity change, negative = inhibition [8] -0.0033% | Potency [9]
1.62%: max response [8, 15]
3.81%: max response [8, 16]

COc1cc2c3cc1Oc1cc(ccc1O)C[C@@H]1c4c(cc(OC)c(O)c4Oc4cccc(c4)C[C@H]3N(C)CC2)CC[N+]1(C)C
inactive: outcome [1] | activity change, negative = inhibition ([3]; at 17.2 µM (top of the series)) -7.53% | outcome [4] | Potency [5] > 20.6 µM | outcome [6] | Potency [7] | activity change, negative = inhibition [8] 0.776% | Potency [9]
13.7%: max response [8, 16]
15.7%: max response [8, 15]

C[C@@]12CC(=O)[C@H]3[C@@H](CCC4=CC(=O)CC[C@]43C)[C@H]1CCC2=O
-12.2%: max response [8, 16]
-10.7%: max response [8, 15]
inactive: outcome [1] | activity change, negative = inhibition ([3]; at 17.2 µM (top of the series)) 2.56% | outcome [4] | Potency [10] > 20.6 µM | Potency [5] > 20.6 µM | outcome [6] | Potency [7] | activity change, negative = inhibition [8] -2.03% | Potency [9]
